Results on 26 compounds are retold here after PubChem BioAssay (NCI).

About 83,000 compounds went through this panel and 20% of them were active in at least one assay; those are over-represented in the sample as a whole.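 Method: cells in 96-well plates; compound added at one concentration; 48 h incubation; percent growth measured; values under 10 scored active.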 Calls of active or inactive are those of the source.

The experiment has as its system HCT-15 colon. Briefly: NCI-60 one-dose screen, 48 h (100 = growth as untreated, 0 = no growth, -100 = all killed). Conditions: 10 µM unless noted.
On to `COC(=O)[C@@H](C)C[C@H](Cc1ccccc1)NC(=O)c1nc([C@@H](C[C@H](C(C)C)N(C)C(=O)[C@@H](NC(=O)[C@H]2CCCN2C)C(C)C)OC(C)=O)sc1C`, for which the growth is 13.4% (inactive).
With `CCCCCSC1C2C(=O)C(Br)=CC13CCNc1c(O)c4c5c(c13)=[N+]2CCC=5C=N4` (stereo unspecified), the growth is -47.6% (active).
The same measure for `CC1=C(CCCOC(=O)CN)C2=C(C)C3(CC3)[C@@](C)(O)C(=O)C2=C1`: 77.6% (inactive).
For `COC(=O)CC[C@H](Cc1ccccc1)NC(=O)c1csc([C@@H](C[C@H](C(C)C)N(C)C(=O)[C@@H](NC(=O)[C@H]2CCCCN2C)C(C)C)OC(C)=O)n1`, the growth is 57.6% (inactive).
`COC(=O)CC12CC(NC(=O)c3csc([C@@H](C[C@H](C(C)C)N(C)C(=O)[C@@H](NC(=O)[C@H]4CCCCN4C)C(C)C)OC(C)=O)n3)(C1)C2`: the growth is 11.8% (inactive).
For `O=C1CNC(c2ccccc2)c2cc(Cl)ccc2N1` (stereo unspecified), the growth is 105% (inactive).
The same measure for `CC1(C)N=C(N)N=C(N)N1c1cccc(CCCCc2ccc(Cl)c(S(=O)(=O)F)c2)c1`: 66.6% (inactive); for `CC(=O)O[C@H](C[C@H](C(C)C)N(C)C(=O)[C@@H](NC(=O)[C@H]1CCCCN1C)C(C)C)c1nc(C(=O)N[C@@H](Cc2ccccc2)C[C@H](C)C(=O)O)c(C(C)C)s1`: 8.7% (active); for `COC(=O)[C@@H](C)C[C@H](Cc1ccccc1)NC(=O)c1csc(CC[C@H](C(C)C)N(C)C(=O)[C@@H](NC(=O)[C@H]2CCCCN2C)C(C)C)n1`: 10.9% (inactive).
On to `CCOP(=O)(NC[C@H]1O[C@](O)(CO)[C@@H](O)[C@@H]1O)OCC`, for which the growth is 100% (inactive).
Turning to `COc1cc([C@@H]2c3cc4c(cc3[C@H](OC(C)=O)[C@H]3COC(=O)[C@H]23)OCO4)cc(OC)c1OC`, the growth was 9.64% (active).
On to `COC(=O)[C@@H](C)C[C@H](Cc1cn(C)c2ccccc12)NC(=O)c1csc([C@@H](C[C@H](C(C)C)N(C)C(=O)[C@@H](NC(=O)[C@H]2CCCCN2C)C(C)C)OC(C)=O)n1`, for which the growth was 9.96% (active).
Take `CCOC(=O)[C@@H](C)C[C@H](Cc1ccccc1)NC(=O)c1csc([C@@H](C[C@H](C(C)C)N(C)C(=O)[C@@H](NC(=O)[C@H]2CCCCN2C)C(C)(C)C)OC(C)=O)n1`: the growth was 7.37% (active).
As to `CC1=C(CCCNS(C)(=O)=O)C2=C(C)C3(CC3)[C@@](C)(O)C(=O)C2=C1`, the growth was 4.29% (active).
Take `COC(=O)[C@@H](C)C[C@H](Cc1ccccc1)NC(=O)c1cccc([C@@H](C[C@H](C(C)C)N(C)C(=O)[C@@H](NC(=O)[C@H]2CCCCN2C)C(C)C)OC(C)=O)n1`: the growth is 10.6% (inactive).
Regarding `CNC(=O)Oc1ccc(C(C)(C)C)cc1OC(=O)NC`, the growth was 90.5% (inactive).
Turning to `CC1(C)C(C(=O)c2cn(CCCCF)c3ccccc23)C1(C)C`, the growth was 91.9% (inactive).
For `CC(=O)O[C@H](C[C@H](C(C)C)N(C)C(=O)[C@@H](NC(=O)[C@H]1CCCCN1C)C(C)C)c1nc(C(=O)NC2CCC(C(=O)O)CC2)cs1` (stereo partly specified), the growth was 70.6% (inactive).
Next, `CCCC[C@H](NC(=O)[C@H]1CCCN1C)C(=O)N(C)[C@H](C[C@@H](OC(C)=O)c1nc(C(=O)N[C@@H](Cc2ccccc2)C[C@H](C)C(=O)OCC)cs1)C(C)C`: 19.1% (inactive); `CCOC(=O)[C@@H](C)C[C@H](Cc1ccccc1)NC(=O)c1csc([C@@H](C[C@H](C(C)C)N(C)C(=O)CNC(=O)[C@H]2CCCCN2C)OC(C)=O)n1`: 12.8% (inactive); `COc1ccc([As]=[As]c2ccc(OC)c(NCS(=O)(=O)O)c2)cc1NCS(=O)(=O)O` (stereo unspecified): -72.2% (active).
Next, `CC1=C(CCCOC(=O)[C@H](N)CC(C)C)C2=C(C)C3(CC3)[C@@](C)(O)C(=O)C2=C1`: 4.16% (active); `O=[N+]([O-])c1cc(I)cc([N+](=O)[O-])c1`: 90.2% (inactive).
With `CC(=O)OC[C@]1(C)C=C2C(=O)[C@](C)(O)C3(CC3)C(C)=C2[C@H]1OC(=O)N(C)CCN(C)C(=O)OC(C)(C)C`, the growth was 3.65% (active).
Regarding `CC[C@H](C)[C@H](NC(=O)[C@H]1CCCCN1C)C(=O)N(C)[C@H](CCc1nc(C(=O)N[C@@H](Cc2ccccc2)C[C@H](C)C(=O)OC)cs1)C(C)C`, the growth is 12.3% (inactive).
For the compound `COc1ccc(Nc2ccc([N+](=O)[O-])cc2[N+](=O)[O-])cc1CN(CCCl)CCCl`, the growth is 27.7% (inactive).
